# FLuc inh: Photinus pyralis luciferase inhibition; hit rate 2.5% among 76,000; AID 1347043; Potency, µM (doses to about 115 µM), most hits filed as inhibitors; purified P. pyralis luciferase, luminescence, biochemical; P08659; further: nearly all actives have a fitted effect of over 65% in size
#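 Purified P. pyralis luciferase (10nM final) in 50mM Tris acetate pH 7.5, 10mM Mg acetate, 0.01% Tween-20, 0.05% BSA with 10uM D-luciferin and 10uM ATP. Compounds titrated qHTS. Luminescence imaged on CCD.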
# NPR1 antag: human Npr1 receptor antagonism. Potency, µM (doses to about 46.3 µM), for the others: top-dose activity change, negative = inhibition, usual class: inhibitors. hit rate 1.6% among 76,000. AID 1347048. HEK293 hNpr1 GloSensor cGMP, ANP-stimulated luminescence; calls by dose curve; further: nearly all actives have a fitted effect of over 60% in size
#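 HEK293 cells stably expressing human Npr1 and cGMP GloSensor pGS-40F, loaded 2 h with 2% GloSensor reagent, given compound 30 min at room temperature. Luminescence read before and 20 min after 0.1 nM hNppA.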
# 3T3 cytotox: cytotoxic compounds in NIH 3T3 cells. Potency, µM (top dose mostly 96.7 µM), inactives show at the top dose activity change, negative = cytotoxicity, usual class: inhibitors. NIH 3T3 viability, CellTiter-Glo ATP luminescence, 48-72 h. AID 1345082. hit rate 4.3% among 94,000; further: nearly all actives have a fitted effect of over 55% in size
#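 ATP-dependent luminescence (CellTiter-Glo) served as the viability signal for NIH 3T3 cells treated with compound for 48 or 72 hr at 37 °C.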
# HEK293 tox: kills HEK 293 cells | HEK 293 viability, ATP luminescence (CellTiter-Glo), 48-72 h | Potency, µM (titrated, usually from 115 µM), without a hit: at the highest dose activity change, negative = cytotoxicity, most hits filed as inhibitors | hit rate 6.6% among 94,000 | AID 1345083; further: nearly all actives have a fitted effect of over 60% in size
#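 HEK 293 cells seeded at 250 cells/well were exposed to compound for 48 or 72 hr at 37 degree Celsius. Viability taken as ATP content by CellTiter-Glo luminescence.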
# Numbers without * were called inactive; i = inactive; ? = inconclusive; . = not tested or not shown; [ ] = another dose, or the depositor's remark. This is a sample that favours compounds with a hit; in the whole collection about 11% have one here. Unless noted, the call rests on the fitted dose curve; in most records, active means well fitted curve in the direction sought with a large enough effect; inconclusive means small, poorly fitted or top-dose-only effect, or another doubt; inactive means no such curve, though single readings can be large; an effect the other way counts as inactive or inconclusive. On the % scale 0 is the no-effect control and ±100 the full control effect; potency means the concentration at half of the fitted maximal effect.
SMILES,FLuc inh,NPR1 antag,3T3 cytotox,HEK293 tox
Cc1sc2ccn(C)c(=O)c2c1C(=O)N1CCN(c2ccc(F)cc2)CC1,i,-8%,4%,?
CC1(C(=O)Nc2ccccc2F)COCc2cnc(Nc3ccccc3)nc21 (stereo not drawn),i,-19%[70.6 µM],?,?
Cc1cc(F)cc(CN2CCc3nc(C(=O)Nc4ccccc4)oc3CC2)c1,22µM*,13µM*,25µM*,?
CCN1c2cc(C(=O)Nc3cccc(OC(F)(F)F)c3)ccc2C(=O)N2CCCCC21 (stereo not drawn),i,-10%,?,25µM*
Cn1nccc1-c1cccc(CCOc2cnc3c(ccn3CC(=O)O)c2)c1,i,-13%[70.6 µM],45µM*,-9%[172 µM]
O=C(Cc1n[nH]c(=O)c2ccccc12)NC1CCCc2c1[nH]c1c(Cl)cccc21 (stereo not drawn),i,-27%,?,-115%
COc1cccc(-c2ccc(CN3CCCC3C(=O)N3CCN(c4ncccn4)CC3)cc2)c1 (stereo not drawn),.,.,20µM*,?
CNC(=O)C1CCCN(Cc2cccc(-c3cccs3)c2)C1 (stereo not drawn),.,.,-29%[138 µM],100µM*
c1ccc2ncc(CN3CC[C@H](c4nc5ccccc5[nH]4)C3)cc2c1,i,-16%[70.6 µM],?,71µM*
COc1cccc(C(=O)Nc2ccc3c(c2)CN(Cc2cccc(OC)c2OC)C(=O)CO3)c1,?,-2%,-24%,45µM*
CC(=O)N1CCN(Cc2ccccc2-c2ccccc2F)CC1,.,.,?,-27%[172 µM]
Clc1ccccc1C1(c2ccnc(NCCc3ccccn3)n2)CCNCC1,i,1%,?,?
CC(C)n1c(C2CCCN(C(=O)CCc3ccccc3)C2)nn(C)c1=O (stereo not drawn),i,-3%,-16%,?
CC(=O)NC1(C)CCN(Cc2cccc(-c3ccc4c(c3)OCCN4C)c2)C1 (stereo not drawn),22µM*,?,89µM*,?
O=C(Nc1ccc2ncnc(N3CCCCC3)c2c1)c1ccccc1Br,i,?,?,45µM*
Clc1cccc(-c2cnc([C@@H]3COCCN3C3CCCCC3)[nH]2)c1,i,-2%[70.6 µM],?,79µM*
Cc1nnn2c(C(=O)NCc3ccc(Cl)cc3)cccc12,i,0%[70.6 µM],35µM*,79µM*
COc1ccccc1-c1cc(C(=O)NCCc2ccc(F)cc2)nn2cccc12,.,.,?,35µM*
Cc1noc(C)c1C(=O)N1Cc2ccccc2CC2(CCN(C)C2)C1 (stereo not drawn),.,.,79µM*,79µM*
O=C(c1ccc(Cl)s1)N1CCC2(CC1)CN(c1ccncn1)CC2CO (stereo not drawn),i,?,?,50µM*
Clc1ccc(Oc2cccc(CN3CCN(C4CCNC4)CC3)c2)cc1 (stereo not drawn),i,3%,28µM*,28µM*
COc1ccccc1-c1[nH]nc2ncc(C(=O)N(C)c3ccccc3)nc12,i,-22%[70.6 µM],?,89µM*
COc1ccc(-c2noc([C@@H]3C[C@@H](O)CN3Cc3cccc(C#N)c3)n2)cc1,22µM*,?,-26%[138 µM],?
CC(=O)N1Cc2ccccc2CC2(CCCN(C)C2)C1 (stereo not drawn),.,.,i,-6%[172 µM]
O=C1CC(c2noc(Cc3ccc(F)cc3)n2)CN1c1ccc(F)c(Cl)c1 (stereo not drawn),i,-1%,18µM*,22µM*
Cc1ccc(C(=O)N2CCC(CCC(=O)NC3CCCCCC3)CC2)cc1,40µM*,-20%,?,?
COc1ccc(NC(=O)N2C[C@@H]3C[C@H](C2)c2c(NC(=O)c4ccco4)ccc(=O)n2C3)cc1,i,2%,4%,-3%
Cc1oc(-c2cccc(Cl)c2)nc1CN1CCN2C(=O)CNC(=O)C2C1 (stereo not drawn),i,5%,-16%,4%
CCN1c2cc(C(=O)Nc3ccc(Cl)c(C)c3)ccc2C(=O)N2CCCCC21 (stereo not drawn),i,4%,?,16µM*

# Screening data as filed in PubChem BioAssay.
